Data from ChEMBL document CHEMBL1201862, “PubChem BioAssay data set” (2004).
In all, about 1,300 compounds went through this assay and about 1,000 (77%) were called active. Another 7% or so got no clear call; they are omitted. The calls are words filed in the database; no cut-off is given here. So high a share suggests a set chosen from earlier hits. A selection follows.

system: Giardia; assay: qHTS of small molecules that selectively kill Giardia lamblia: Hit Validation. [Related pubchem assays (depositor defined):AID540272]; assay type: functional; conditions: read-out: Potency

Row | SMILES | AC50
1 | CCCc1nnc(NC(=O)C2C(=O)c3cccc4c3N(CC4)C2=O)s1 (stereo unspecified) | 16.3 µM (active)
